In PubChem BioAssay AID2472 (National Center for Advancing Translational Sciences (NCATS), 2010) one finds activity change, negative = inhibition data, which are given here for 43 molecules.

The whole screen tested about 290,000 compounds, of which about 2,000 (0.69%) were called active. What follows is part of a selection rich in actives, with near analogues and random picks from the rest. Unmarked numbers belong to inactive results. Cut-off read from the data, not from the text of the source: active = activity change below about -30%; inactive = the rest, inconclusive results apart.
% is set by controls: 0 for no effect and ±100 for the full control effect.

This experiment is described as follows: qHTS Assay for Inhibitors of Fructose-1,6-bisphosphate Aldolase from Giardia Lamblia: Coupling assay counterscreen. To be noted: coupling enzyme system counterscreen, AmpLite Red fluorescence; at 58.2 µM (top of the series). Put shortly: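 First, compound is pin-transferred into glyceraldehyde-3-phosphate coupling-enzyme reagent at 57.5 uM final and held 10 min at RT. Next, substrate, coupling system and AmpLite Red are added. After 20 min RT, fluorescence (525/598 nm) is read.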
Background: In qHTS, concentration-response curves come from the screen itself.
Regarding `O=c1ccc2cc(S(=O)(=O)Nc3ccccc3F)ccc2o1`, the activity change, negative = inhibition was 2.93%.

As to `Cc1ccc(Cn2c(C)c3cnn(CC(=O)NCc4ccccn4)c(=O)c3c2C)cc1`, the activity change, negative = inhibition was 0.293%. In the case of `Cc1cc(C)c([N+](=O)[O-])cc1-c1ccc(/C=N/NC(=O)c2nonc2N)o1`, the activity change, negative = inhibition is 2.52%. Then `NS(=O)(=O)c1cccc(NC(=O)CC23CC4CC(CC(Br)(C4)C2)C3)c1`, with -0.295%; and `CCCCCCCCCc1ccc(OCCOCCOCCOCCOCCOCCOCCOCCOCCO)cc1`, with 0.692%. As for `CCCCN(CC)C(=O)C1CCCN(S(=O)(=O)c2cccc3nsnc23)C1` (stereo not drawn), the figure is -1.17%; as for `COc1ccc(N2C(=O)c3ccccc3NC2c2ccc(OC)c(CN3CCOCC3)c2)cc1` (stereo not drawn), -1.28%; as for `CCOC(=O)c1c(C)[nH]c2c1-c1ccccc1C(=O)C2=O`, -46.9% (active). Then `O=C(CC(n1cncn1)C(Cl)(Cl)Cl)c1ccc([N+](=O)[O-])cc1` (stereo not drawn), with -0.311%. Turning to `COc1ccc2[nH]cc(CCNc3ncnc4ccc(-c5ccccc5CN(C)C)cc34)c2c1`, the activity change, negative = inhibition was -1.31%. Then `CC(C)(C)OC(=O)NCCCCC1=CC2=CC(=O)C(C)(OC(=O)c3cccs3)C(=O)C2=CO1` (stereo not drawn), with 0.595%; and `COc1cccc([C@@H]2Oc3ccc(Br)cc3C(=O)[C@H]2OC(=O)NCc2ccc3c(c2)OCO3)c1`, with 1.06%. Then `O=C(NCc1ccccn1)c1ccc2nc(-c3ccco3)c(-c3ccco3)nc2c1`, with -38.7% (active); and `COc1ccc(C2=Nn3c(nnc3-c3ccccc3O)SC2)cc1`, with -2.11%.

Turning to `CCN(CC)CCn1c(N)c(S(=O)(=O)c2ccccc2)c2nc3ccccc3nc21`, the activity change, negative = inhibition is 2.05%. Regarding `CC(C)(c1ccccc1)c1ccc(OCCN2CCCC2)cc1`, the activity change, negative = inhibition was 1.45%. As for `COc1ccc(OC)c(-n2cc3c(=O)n(C)c(=O)n(C)c3c2)c1`, the figure is -33.3% (active); as for `CCN(CC)c1ccc2cc(C(N)=O)/c(=N\NC(=O)c3ccncc3)oc2c1`, -7.4%.

As to `C=CCn1c(N)c(S(=O)(=O)c2cccs2)c2nc3ccccc3nc21`, the activity change, negative = inhibition was -35.3% (active). As for `O=C(CN1CCOCC1)N/N=C/c1ccc(-c2ccc(Br)cc2)o1`, the figure is -3.01%; as for `Oc1c(C=Nc2cccc3nsnc23)ccc2ccccc12`, -48.9% (active); as for `Cc1cccc(C(=O)Nc2ccc(C(=O)/C=C/c3cccs3)cc2)c1`, -6.98%.

Turning to `CN(Cc1ccc(F)cc1Cl)S(=O)(=O)c1cccs1`, the activity change, negative = inhibition was -12.4%. As for `O=C(CN1C(=O)COc2ccccc21)NCCN1CCc2ccccc2C1`, the figure is -31.2% (active). As for `Cc1ccc(OCc2nc3ccccc3n2C)cc1`, the figure is -0.274%; as for `COc1cc(Cl)c(C)cc1NC(=O)CN1CCCCCC1`, 0.688%. As for `CC(=O)NC1CCN(CC(=O)Nc2nccs2)CC1`, the figure is -1.15%; as for `CCOc1ccccc1/C=N/NC(=O)CNC(=O)COc1ccccc1`, -43.5% (active); as for `COc1ccc(CNC(=O)Cc2ccc(-c3ccccc3)cc2)cc1OC`, 0.562%. Consider `CC(=O)Nc1ccc(NC(=O)C2CCCN(S(=O)(=O)c3ccc(Cl)cc3)C2)cc1` (stereo not drawn), for which the activity change, negative = inhibition is 1.51%. Then `COCCn1nnnc1C(c1cc2ccc(OC)cc2[nH]c1=O)N1CCc2ccccc2C1` (stereo not drawn), with -47.7% (active); and `CC(=O)n1c(C=Nc2ccccc2)c(O)c2ccccc21`, with 0.601%. Then `Clc1ccccc1CSc1nnc(-c2ccco2)c(-c2ccco2)n1`, with -6.43%. As for `Cc1ccc(-c2nc3ccccc3[nH]c2=O)cc1`, the figure is 1.32%. As for `Cc1ccc(C(=O)N(CC(=O)NC2CCCC2)c2ccc(F)cc2)s1`, the activity change, negative = inhibition was -3.12%.

For `COc1ccc2[nH]cc(CCNc3cc(-c4ccccc4CN(C)C)ncn3)c2c1`, the activity change, negative = inhibition is -1.84%. As for `CC(C)(C)OC(=O)NCCCC1=CC2=CC(=O)C(C)(OC(=O)c3ccco3)C(=O)C2=CO1` (stereo not drawn), the figure is -0.316%; as for `CCOC(=O)C1CCCN(S(=O)(=O)c2ccc(-n3cnnn3)c(C)c2)C1` (stereo not drawn), 2.06%. Then `CCCCC/C=C\C/C=C\C/C=C\CCCCCCC(N)=O`, with 2.69%; and `CC[N+](C)(CC)CCC[n+]1c(-c2ccccc2)c2cc(N)ccc2c2ccc(N)cc21`, with -38.7% (active). As for `CCCN1CCC(=O)N(C(CSc2ccc(C)cc2)Cc2ccccc2)CC1` (stereo not drawn), the figure is 2.31%; as for `COc1ccc(C(=O)NC2=NCCS2)c(OC)c1`, 0.219%; as for `COc1ccc(OCC(=O)Nc2ccc(NC(=O)c3ccco3)c(C)c2)cc1`, -0.451%.
